Source: PubChem
Pf growth 48h = Primary qHTS for delayed death inhibitors of the malarial parasite plastid, 48 hour incubation; P. falciparum luciferase growth in erythrocytes, 48 h; Potency, µM (series often up to 28.7 µM), for inactives: at the top dose activity change, negative = inhibition, most hits filed as inhibitors; 310,000 tested, 5.9% active; AID 504832, 2011; further: potency means the concentration at half of the fitted maximal effect; on the % scale 0 is the no-effect control and ±100 the full control effect
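Cell-based growth assay: transgenic P. falciparum expressing firefly luciferase, cultured in red cells within RPMI 1640 containing 0.5% w/v Albumax, 24 mM bicarbonate and gentamycin. A drop in luciferase activity indicates inhibition.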
Shiga toxin inh = A qHTS for Small Molecule Inhibitors of Shiga Toxin; Vero cells, Shiga toxin protein synthesis inhibition reporter; inhibition, % at 38.7 µM; 290,000 tested, 9.2% active; AID 2315, 2010; in the data active means inhibition mostly above about 28%, no sharp cut-off; inactive means mostly below about 43%; further: 0% is about no effect
Pf growth 96h = Primary qHTS for delayed death inhibitors of the malarial parasite plastid, 96 hour incubation | P. falciparum luciferase reporter growth, 96 h | Potency, µM (series often up to 28.7 µM), without a hit: top-dose activity change, negative = inhibition, actives largely listed as inhibitors | 320,000 tested, 6.9% active | AID 504834, 2011; further: potency means the concentration at half of the fitted maximal effect; on the % scale 0 is the no-effect control and ±100 the full control effect
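Compounds incubated with erythrocytes infected by luciferase-expressing P. falciparum (2% hematocrit, 0.05% parasitemia final) for 96 hours, 37 C in 5% CO2. Growth inhibition scored as decreased luciferase luminescence.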
HCMV antiviral = qHTS Assay for inhibitors of the human cytomegalovirus (HCMV); activity change, negative = inhibition, % at 57.5 µM; 410,000 tested, 4.5% active; AID 1259415, 2018; HFF cells, HCMV-luciferase reporter, 72 h; active compounds read low; in the data active means activity change below about -60%; inconclusive means no clear call, values can overlap the other calls; inactive means above about -39%; further: on the % scale 0 is the no-effect control and ±100 the full control effect
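Luciferase read-out from HCMV-luciferase-infected HFFs (MOI 1 PFU/cell) 72 h post infection at 37C; compounds added after 16 h cell attachment; activity normalized between buffer-only basal and Salinomycin (10uM) inhibitor controls.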
HCV inh = qHTS Assay for Inhibitors of Hepatitis C Virus (HCV); Huh7.5.1 HCVcc-Cre infection, luciferase reporter, 44 h; Potency, µM (highest dose often 41.8 µM), for inactives: at the top dose activity change, negative = inhibition, usual class: inhibitors; 340,000 tested, 3.4% active; AID 651820, 2012; further: potency means the concentration at half of the fitted maximal effect; on the % scale 0 is the no-effect control and ±100 the full control effect
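Luciferase read-out (15 sec integration) after a 15 min room-temperature substrate step quantifies HCVcc-Cre infection. Cells, 1,000 per well, had compound added 4 h post-plating, then virus at ~0.5 moi, and were cultured 44 h.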
CHX counter = Cycloheximide Counterscreen for Small Molecule Inhibitors of Shiga Toxin. 300,000 tested, 12% active. cell reporter, cycloheximide protein synthesis inhibition counterscreen. max response, %; in the data active means max response mostly above about 13%, no sharp cut-off; inactive means mostly below about 14%; further: read at 38.3 µM for the half of the compounds with a filed dose; 0% is about no effect
Numbers without * were called inactive; u = inconclusive; x = no result shown. The list is not random: actives were taken first. Their share in the collection is about 21%. Unless noted, the call rests on the fitted dose curve; in most records, active means well fitted inhibition curve with a large enough effect; inconclusive means small, poorly fitted or top-dose-only effect, or another doubt; inactive means no such curve, though single readings can be large or run the other way.

SMILES	Pf growth 48h	Shiga toxin inh	Pf growth 96h	HCMV antiviral	HCV inh	CHX counter
CC(=O)Nc1ccc(NC(=O)CSc2nnc(NC(=O)C3CC(=O)N(c4ccc(F)cc4)C3)s2)cc1 (stereo not given)	-6%	-1	u	28	1%	-3
Cc1ccc2oc(C(=O)N(Cc3ccc(N(C)C)cc3)C3CCS(=O)(=O)C3)c(C)c2c1 (stereo not given)	u	16	4.7µM*	4	-11%	16*
CCC(C)Nc1nc(CN2CCOCC2)nc2sc3c(c12)CCC3 (stereo not given)	x	3	9.3µM*	-13	u	-3
COc1ccccc1Nc1nc(C2(C)CCC(=O)O2)cs1 (stereo not given)	60%	62*	1%	97	-10%	52*
CSc1ccc(-c2sc(Nc3cccc4ccccc34)n[n+]2-c2ccccc2)cc1	u	17*	u	-15	8.9µM*	22*
COC(=O)CN1C(=S)N(Cc2ccccc2)C(=O)C1CC(=O)Nc1ccc(Br)cc1 (stereo not given)	15µM*	-22	u	9	-10%	-2
CN(c1ccc(C(=O)Nc2cccnc2)cc1)S(=O)(=O)c1ccc(Cl)cc1	38%	-10	7%	-18	-20%	-4
O=[N+]([O-])c1cc(S(=O)(=O)Nc2cccc(Cl)c2)ccc1N/N=C/c1ccc(N2CCOCC2)cc1	1.9µM*	17	u	1	0%	2
COc1cccc(C(C)(O)c2nc(-c3ccc(N(C)C)cc3)cs2)c1 (stereo not given)	x	x	x	-74*	x	x
Cc1cccc(NC(=O)CN2C(=S)NC(C)(C)CC2C)c1 (stereo not given)	-3%	-4	10µM*	10	5%	-2
CCN1CCN(C(=O)C2(NC(=O)Nc3ccccc3Cl)CCCCC2)CC1	11%	6	23%	-25	8%	-2
Cc1occc1-c1nnc(SCC(=O)N2CCc3ccccc32)o1	-16%	42	5.2µM*	-4	2%	1
CCOCCCNC(=O)Nc1cc(C(=O)NCc2ccc(C(C)C)cc2)ccc1N1CCCC1	x	x	x	-6	x	x
O=C(c1c[nH]c(C(=O)N2CCN(Cc3ccccc3)CC2)c1)C1CCCCC1	u	51*	-187%	-28	-14%	24
Cc1ccc(CSc2ncc(Cl)c(C(=O)NCCc3ccc(S(N)(=O)=O)cc3)n2)cc1	x	x	x	-24	x	x
COc1ccc(CCc2nnc(CCC(=O)NCC3CCCO3)o2)cc1 (stereo not given)	23%	13	-17%	-69*	23%	7
COc1ccc(CNn2c(-c3cccs3)nc3ccccc3c2=O)cc1OC	-25%	18	7%	-70*	u	18
O=C(Nc1ccccc1)C(=O)Nc1ccccn1	444%	169*	117%	114	-1%	63*
COCCCn1c2nc3ccccc3nc2c2c(=O)n(Cc3ccc(Cl)cc3)cnc21	u	-14	10%	u	17%	-3
O=C1c2ccccc2C(=O)N1CN(C(=O)c1ccccc1[N+](=O)[O-])c1ccc(F)cc1	12%	-6	u	-22	-3%	1
CCN(C(=O)CSc1nc2ccccc2nc1Cc1ccc(F)cc1)c1cccc(C)c1	x	x	x	2	x	x
CCc1noc(C)c1C(=O)Nc1nc2ccc(F)cc2s1	165%	x	120%	83	u	x
COc1cccc(/C=N/NC(=O)c2cc(-c3ccccn3)nc3ccccc23)c1O	u	x	u	-63*	4µM*	x
CC1CCCN(C(=O)c2sc3cc([N+](=O)[O-])ccc3c2Cl)C1 (stereo not given)	u	85*	22%	-28	u	32*
Cc1coc2cc3oc(=O)c(CCC(=O)NCCCN4CCOCC4)c(C)c3cc12	2%	4	-10%	20	-38%	-1
SMILES	Pf growth 48h	Shiga toxin inh	Pf growth 96h	HCMV antiviral	HCV inh	CHX counter
Cn1nc(C(=O)Nc2ccc(Cl)c(S(=O)(=O)N3CCOCC3)c2)c2ccccc2c1=O	u	x	u	20	u	x
Cc1ccccc1C(=O)Nc1nnc(-c2cccnc2)o1	-6%	-5	55%	-35	-9%	-2
CCOc1ccc(NS(=O)(=O)c2ccc(C(=O)NC3CCC(O)CC3)cc2)cc1 (stereo not given)	-9%	x	-15%	3	-27%	x
COc1ccccc1CNCC(=O)NCc1ccc(C)cc1	20%	-12	u	-11	6%	1
COc1ccccc1-c1cc(C(=O)NCc2cccs2)no1	48%	28	3.7µM*	-6	-9%	12
CCOC(=O)Cc1ccc(NC(=O)N(C(C)C)C2CCN(C(C)=O)CC2)cc1	x	x	x	-7	x	x
CCOC(=O)c1cn2nc(Oc3ccc(C)cc3)ccc2n1	u	98*	-3%	9	-8%	43*
COc1ccc(-n2cc(-c3ccccc3)nc2SCC(=O)Nc2ccccc2C)cc1	x	x	x	-5	x	x
CCCCCCCC/C=C\CCCCCCCCN	-2%	x	-1%	x	x	x
Cc1ccnc(NS(=O)(=O)c2ccc(NC(=O)C3CCCCC3C(=O)O)cc2)n1 (stereo not given)	27%	22	2.9µM*	3	17%	-3
COc1ccc([C@H]2C=C3CN(C(=O)OC(C)(C)C)S(=O)(=O)[C@H]3C[C@H]2OC(=O)c2cccs2)cc1	u	8	-2%	12	-30%	2
CCOC(=O)C1CCN(c2nc3ccccc3nc2C(C#N)C(=O)OC(C)C)CC1 (stereo not given)	u	-4	9%	0	-2%	-2
O=C(CN1C(=O)C2CC=CCC2C1=O)Nc1nnc(C2CC2)s1 (stereo not given)	-16%	x	14%	-10	1%	x
COc1ccccc1C1OC2=C(Nc3ccc([N+](=O)[O-])cc3N2)C1=O (stereo not given)	u	-3	u	-23	u	-3
Cc1ccccc1CCNC(=O)c1cc(C2CC2)nc2c1cnn2C(C)C	12µM*	x	13µM*	0	u	x
COc1ccc(C(=O)Nc2ccc3c(c2)CCCN3C(=O)c2cccs2)c(OC)c1	u	-1	15µM*	u	-18%	12
CCOc1ccccc1OCC(=O)Nc1nc2ccccc2[nH]1	6%	52*	-2%	-17	20%	22*
COc1ccc(CCNC(=O)c2cc(=O)c3cc(C)ccc3o2)cc1OC	-27%	-5	8%	u	22µM*	0
COc1ccc(-c2noc(CN(C)C(=O)Nc3ccccc3)n2)cc1	15%	35	u	u	u	-5
COc1ccc(NC(=O)[C@H](Cc2c[nH]c3ccccc23)NC(=O)[C@@H]2Cc3ccccc3CN2)cc1	u	15	u	x	u	19*
O=c1c(-c2ccc(Cl)cc2)coc2c(CN3CCOCC3)c(O)ccc12	8.3µM*	23	10µM*	41	-13%	17
CCOc1ccccc1Oc1cn[nH]c1-c1ccc(OCC(=O)NN)cc1O	x	-9	13µM*	53	u	-1
CCOc1ccc(OCC)c(NC(=O)c2nnn(CC(=O)Nc3ccc(C)cc3C)c2N)c1	x	x	x	0	x	x
CN1CCN(S(=O)(=O)c2cccc(C(=O)N(c3ccccn3)C3CCCCC3)c2)CC1	-21%	-7	u	18	-3%	1
CCCn1c(=O)c2c(nc3n2CCCN3CCc2ccc(OC)c(OC)c2)n(C)c1=O	u	-19	u	-14	u	1
CCN1CCN(CCNC(=O)c2ccc3c(c2)N(Cc2cccc(Cl)c2)C(=O)c2ccccc2S3=O)CC1 (stereo not given)	12µM*	-3	u	-73*	u	-2
O=C(c1cc(F)cc(F)c1)N1CCC(c2nc(-c3ccc(S(=O)(=O)N4CCCC4)cc3)no2)CC1	x	x	x	-8	x	x
